The nature of test [1]: BSK_KF3CT_SRB: Viability Assessment in the BioMAP Diversity Plus: KF3CT Assay (AID 2283069).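 Also: total protein by sulforhodamine B staining as a cytotoxicity measure; read 24 h after compound addition; fitted for both signal gain and loss against DMSO baseline.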 To be noted: primary human keratinocytes with fibroblasts. The method, boiled down: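 Keratinocytes co-cultured with foreskin fibroblasts (human primary); chemical added, 24 h; fix 10% TCA, stain 0.1% SRB, A560. Bidirectional fit vs DMSO.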
Read-out in test [2]: Interleukin-1 alpha (IL1a), IL1A (gene 3552)
Description: BSK_KF3CT_IL1a: BioMAP Diversity Plus: KF3CT Assay for Interleukin-1 alpha (IL1a) Biomarker Activity (AID 2283070). To be noted: primary human keratinocytes with fibroblasts; actives raise or lower the signal. The method, boiled down: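 Chemicals were dosed onto co-cultured human keratinocytes and foreskin fibroblasts, IL-1a was quantified by ELISA at 24 h, and activity was fitted in both directions relative to DMSO controls.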

Read-out in test [3]: TIMP metallopeptidase inhibitor 2 (TIMP2), TIMP2 (gene 7077)
As to the kind of experiment: BSK_KF3CT_TIMP2: BioMAP Diversity Plus: KF3CT Assay for TIMP metallopeptidase inhibitor 2 (TIMP2) Biomarker Activity (AID 2283071). To be noted: primary human keratinocytes with fibroblasts; actives raise or lower the signal. Summed up: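 Human primary keratinocyte/foreskin fibroblast co-culture dosed with chemical and sampled at 24 h. TIMP-2 levels quantified by ELISA; bidirectional fitting against DMSO negative control as baseline.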

Read-out in test [4]: Transforming growth factor beta 1 (TGFb1), TGFB1 (gene 7040)
As to the kind of experiment: BSK_KF3CT_TGFb1: BioMAP Diversity Plus: KF3CT Assay for Transforming growth factor beta 1 (TGFb1) Biomarker Activity (AID 2283072). The conditions noted are these: primary human keratinocytes with fibroblasts; actives raise or lower the signal. Summed up:
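Human keratinocyte plus foreskin fibroblast primary co-culture, dosed with chemical for 24 h. TGF-b1 quantified by ELISA. Activity fitted bidirectionally against DMSO negative control as baseline.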

Read-out in test [5]: C-C motif chemokine 2 (Homo sapiens) (UniProt P13500)
Description: BSK_KF3CT_MCP1: BioMAP Diversity Plus: KF3CT Assay for Monocyte Chemoattractant Protein 1 (MCP1/CCL2) Biomarker Activity (AID 2283073). To be noted: primary human keratinocytes with fibroblasts; actives raise or lower the signal. Summed up: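 ELISA read-out of MCP-1, 24 h post-dose, in primary human skin keratinocytes co-cultured with fibroblasts. Parallel SRB staining monitors cytotoxicity; changes fitted both directions relative to DMSO.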

Read-out in test [6]: urokinase plasminogen activator (uPA), PLAU (gene 5328)
Description: BSK_KF3CT_uPA: BioMAP Diversity Plus: KF3CT Assay for urokinase plasminogen activator (uPA) Biomarker Activity (AID 2283075). The conditions noted are these: primary human keratinocytes with fibroblasts; actives raise or lower the signal. The method, boiled down:
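ELISA readout of uPA, analyzed for signal gain or loss relative to DMSO, from a human primary keratinocyte–foreskin fibroblast co-culture measured 24 h after chemical treatment.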

Read-out in test [7]: CD40, CD40 (gene 958)
Description: BSK_LPS_CD40: BioMAP Diversity Plus: LPS Assay for CD40 Biomarker Activity (AID 2283076). To be noted: primary human HUVEC with PBMC; actives raise or lower the signal. The method, boiled down: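 In the LPS system of human endothelial cells with peripheral blood mononuclear cells, CD40 levels were read by ELISA 24 h post-treatment. Signal changes in either direction were fitted against the DMSO baseline, with parallel SRB protein staining.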

Read-out in test [8]: E-selectin (Homo sapiens) (UniProt P16581)
Description: BSK_LPS_Eselectin: BioMAP Diversity Plus: LPS Assay for Eselectin Biomarker Activity (AID 2283077). The conditions noted are these: primary human HUVEC with PBMC; actives raise or lower the signal. Summed up:
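E-selectin ELISA on LPS-stimulated endothelial cell/PBMC co-cultures, read 24 h post-treatment; gains and losses fitted against DMSO. Parallel SRB staining (0.1% SRB after 10% TCA fixation, 560 nm) flags overt cytotoxicity.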

Read-out in test [9]: Matrix Metallopeptidase 9 (MMP9), MMP9 (gene 4318)
Description: BSK_KF3CT_MMP9: BioMAP Diversity Plus: KF3CT Assay for Matrix Metallopeptidase 9 (MMP9) Biomarker Activity (AID 2283074).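 As to AC50: MMP9 protein level quantified by ELISA in the co-culture.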 The conditions noted are these: primary human keratinocytes with fibroblasts; actives raise or lower the signal. The method, boiled down:
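Human keratinocyte/foreskin fibroblast co-culture; compound added; 24 h; MMP-9 by ELISA; bidirectional fit vs DMSO baseline.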

Read-out in test [10]: Interleukin-8 (IL8), CXCL8 (gene 3576)
Description: BSK_LPS_IL8: BioMAP Diversity Plus: LPS Assay for Interleukin-8 (IL8) Biomarker Activity (AID 2283078). To be noted: primary human HUVEC with PBMC; actives raise or lower the signal. The method, boiled down:
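ELISA read-out of IL-8 after 24 h chemical treatment of LPS-activated endothelial/PBMC human primary co-cultures. Changes either up or down relative to DMSO; overt cytotoxicity checked by sulforhodamine B staining in parallel wells.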

Where “and” joins values, the source holds several entries; their conditions need not be identical. Identical values can stand only once. Where a structure was tested more than once in an assay, its records may differ in their call. Calls of active or inactive are those of the source. The calls were made as follows: active = hit-call score of the fitted dose curve at least 0.9, where 1 is the maximum; inactive = score below 0.9.

The AC50 is the midpoint of the concentration-response curve, whichever way the signal moves.

E-selectin (Homo sapiens), sequence (P16581 whole entry, looked up): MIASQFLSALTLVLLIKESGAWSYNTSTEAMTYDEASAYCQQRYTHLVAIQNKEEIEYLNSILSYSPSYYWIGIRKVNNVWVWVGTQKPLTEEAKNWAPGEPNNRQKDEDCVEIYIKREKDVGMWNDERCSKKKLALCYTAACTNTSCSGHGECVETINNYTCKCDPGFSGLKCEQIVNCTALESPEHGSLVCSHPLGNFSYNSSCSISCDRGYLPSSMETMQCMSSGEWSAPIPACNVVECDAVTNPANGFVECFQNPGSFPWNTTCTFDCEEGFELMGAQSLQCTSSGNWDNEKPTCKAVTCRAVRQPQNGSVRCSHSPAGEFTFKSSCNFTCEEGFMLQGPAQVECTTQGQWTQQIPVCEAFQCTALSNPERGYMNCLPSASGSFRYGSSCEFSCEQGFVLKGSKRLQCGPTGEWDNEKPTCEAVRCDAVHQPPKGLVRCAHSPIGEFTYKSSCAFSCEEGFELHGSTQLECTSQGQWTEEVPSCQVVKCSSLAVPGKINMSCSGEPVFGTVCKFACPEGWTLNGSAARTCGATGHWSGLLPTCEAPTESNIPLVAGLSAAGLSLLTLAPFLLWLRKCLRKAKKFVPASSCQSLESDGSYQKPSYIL

On to `COc1nc(C)nc(NC(=O)NS(=O)(=O)c2ccccc2OCCCl)n1`, for which the result in [1], in test [2], in test [3], in [4], in test [5] and in [6] was inactive. In addition, the outcome in test [7] and in test [8] was inactive.

Regarding `CCOC(=O)C(C)Oc1ccc(Oc2nc3ccc(Cl)cc3o2)cc1` (stereo not drawn), the result in test [1], in test [2], in test [3], in test [4], in [5] and in test [7] was inactive. The result in test [8] and in test [10] was inactive. Also, the AC50 in test [9] was 9.61 µM (active).

Take `CCCCOCCOCCOCc1cc2c(cc1CCC)OCO2`: the result in [1], in test [2], in test [3], in [4], in test [5] and in test [9] was inactive. Moreover, the result in [8] was inactive. In addition, in [7], the AC50 was 20 µM (active).

As to `N[C@@H](Cc1cc(I)c(Oc2ccc(O)c(I)c2)c(I)c1)C(=O)O`, the outcome in test [1], in test [2], in test [3], in [4], in [5] and in test [6] was inactive. In addition, the outcome in test [7] and in test [10] was inactive. In test [8], the AC50 is 13.6 µM (active).

In the case of `c1ccc(Nc2ccccc2)cc1`, the outcome in test [1], in test [2], in test [3], in test [4], in test [5] and in [9] was inactive. Moreover, the result in test [6], in [7] and in test [8] was inactive.

As for `N#CSCSc1nc2ccccc2s1`, the AC50 in test [1] is 5.31 µM (active); in [2], 7.76 µM (active) and 11.4 µM (active); in [3], 4.19 µM (active) and 10.2 µM (active); in test [4] it was 10.2 µM (active) and 11.5 µM (active); in [5], 2.31 µM (active) and 11.1 µM (active); in test [6], 6.91 µM (active) and 11.5 µM (active). Moreover, the AC50 in test [7] is 1.9 µM (active) and 5.14 µM (active); in test [8], 3.96 µM (active) and 8.13 µM (active). Moreover, in test [1], the outcome was inactive.

In the case of `S=C(S)NCCNC(=S)S.[Mn+2].[S-]C([S-])=NCCN=C([S-])[S-].[Zn+2]`, the result in test [1], in test [2], in test [3], in [4], in [5] and in test [9] was inactive. Moreover, the result in [6], in test [7] and in test [8] was inactive.

`CCNc1nc(N)nc(Cl)n1`: the outcome in test [1], in [2], in test [3], in test [4], in test [5] and in test [6] was inactive. The outcome in test [7] and in [8] was inactive.

`CC(C)CCCCCCc1ccc(O)cc1`: the AC50 in [1] was 5.35 µM (active); in [2] it was 8.32 µM (active); in test [3], 6.18 µM (active); in test [4], 5.58 µM (active); in test [5], 8.65 µM (active); in test [9], 9.76 µM (active). For the same compound, the AC50 is 9.28 µM (active) in test [7] and 12.1 µM (active) in [8].

`c1ccc2[nH]c(-c3cscn3)nc2c1`: the result in [1], in test [2], in test [3], in [4], in test [5] and in [6] was inactive. Further, the outcome in test [7], in test [8] and in test [10] was inactive.

As to `CCCOC(=O)NCCCN(C)C`, the outcome in test [1], in [2], in test [3], in test [4], in [5] and in test [6] was inactive. Further, the result in [7] and in [8] was inactive.

On to `CCOC(=O)[C@H](C)Oc1ccc(Oc2nc3ccc(Cl)cc3o2)cc1`, for which the outcome in [1], in [2], in [3], in test [4], in [5] and in test [6] was inactive. Moreover, the result in [7] and in test [8] was inactive.

Turning to `C#C[C@]1(O)CC[C@H]2[C@@H]3CCC4=CC(=O)CC[C@@H]4[C@H]3CC[C@@]21CC`, the outcome in test [1], in test [2], in test [3], in test [4], in test [5] and in test [9] was inactive. Also, the outcome in [7] and in test [8] was inactive.

As for `Oc1ccc(C(c2ccc(O)cc2)C(Cl)(Cl)Cl)cc1`, the AC50 in test [1] is 24.1 µM (active); in test [2], 32.9 µM (active); in [3] it was 20.7 µM (active); in [5], 20 µM (active); in test [6], 31.8 µM (active); in test [7], 24.9 µM (active). For the same compound, the AC50 in test [10] is 14.9 µM (active). The outcome in [4] was inactive.

These data come from PubChem BioAssay (EPA / NIEHS).
